Data: PubChem BioAssay AID1845224 (National Center for Advancing Translational Sciences (NCATS), 2023)
Records with an inconclusive call do not appear. The source made the active and inactive calls. Calls come from the whole dose curve; as a rule, active = well fitted curve in the direction sought with a large enough effect; inconclusive = small, poorly fitted or top-dose-only effect, or another doubt; inactive = no such curve, though single readings can be large or run the other way.

System: NanoLuc luciferase (engineered Oplophorus gracilirostris luciferase)
Assay: Confirmatory Nanoluciferase (NLuc) qHTS assay for identification of artifact compounds.
Settings: secreted NLuc in S16 cell medium, luminescence, 5 min; series mostly up to 39 µM
Outline: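 Conditioned medium from NLuc-expressing S16 cells (diluted 1:55) was incubated with compounds for 15 min at room temperature. Nano-Glo substrate (1:100) was then added, and luminescence was read after 5 min.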

Potency, inactive:
C[C@]12C[C@H](O)[C@H]3[C@@H](CCC4=CC(=O)CC[C@@]43C)[C@@H]1CC[C@@H]2C(=O)CO
CCOc1ccc(OCC)c(NS(=O)(=O)c2c(C)[nH]c(=O)[nH]c2=O)c1
Cc1ccc(NC(=O)Nc2nnc(SCC(=O)N3CCCCC3)s2)cc1
Nc1cccc(-c2ccc(NC(=O)c3cccs3)cn2)c1
Cc1c(NC(=O)C(C)(C)C)cccc1-c1nc2ccccc2s1
CC1=CC23C(=O)C(C=C(CO)[C@@H](O)[C@]2(O)[C@H]1O)[C@H]1[C@@H](C[C@H]3C)C1(C)C (stereo partly drawn)
COc1ccc(NC(=O)c2cnn3c(-c4ccccc4)cc(C)nc23)cc1
O=C(Nc1sc2c(c1-c1nc3ccccc3s1)CCNC2)C(F)F
COc1ccc(OCc2nnc(-c3ccccc3)o2)cc1
COc1ccc(-n2nc(C(=O)Nc3cccc(C)n3)c3c4ccccc4n(C)c3c2=O)cc1
Cc1ccc(NC(=O)c2ccc(Br)cc2)c(C(=O)c2ccccc2)c1
COc1ccc(CCNC(=O)Cn2cc(C(=O)c3ccc(F)cc3)c(=O)c3ccc(C)nc32)cc1OC
Cc1ccc(NC(=O)c2nc(-c3ccncc3)no2)c(Cl)c1
CCC1Oc2ccccc2N(CC(=O)NCc2ccc(C)cc2)C1=O (stereo not drawn)
Cc1ccc(N2CC(NC(=O)C(=O)c3c[nH]c4ccccc34)CC2=O)cc1 (stereo not drawn)
CC(=O)Nc1ccc(Nc2nc3ccc(C)cc3n3nnnc23)cc1
Cc1cccn2c(=O)c3cc(C(=O)NCc4ccccc4)c(=N)n(CCOCCO)c3nc12
CCCNC(=O)N1CCCN(S(=O)(=O)c2ccc3c(ccn3CC)c2)CC1
COc1ccc(CNC(=O)CCc2c(C)nc3c4cccnc4nn3c2C)cc1
CC1CCN(c2ccc(-c3cccc(NS(=O)(=O)c4ccc(F)cc4F)c3)nn2)CC1
C=C[C@@]1(C)CC(=O)[C@]2(O)[C@@]3(C)[C@@H](O)CCC(C)(C)[C@@H]3[C@H](OC(=O)CCN(C)C)[C@H](OC(C)=O)[C@@]2(C)O1
O=C(Nc1ccc(Cl)c(Cl)c1)Nc1ncc(-c2ccncc2)s1
CC(C)[C@@H](C)/C=C/[C@@H](C)[C@H]1CC[C@H]2/C(=C/C=C3\C[C@@H](O)CC[C@@H]3C)CCC[C@]12C
Cc1ccc(CNCc2cn[nH]c2-c2ccc(C)cc2)cc1
CCOC(=O)c1c(C)[nH]c(C)c1S(=O)(=O)N1CCC(C(=O)N2CCN(c3ccccc3)CC2)CC1
Cc1ccc(C(=O)Nc2onc3c2CCCC3)cc1
Oc1ccc(C2(c3ccc(O)cc3)CC3CC2C2CCCC32)cc1 (stereo not drawn)
COC(=O)C1=CO[C@@H](O[C@@H]2O[C@H](CO)[C@@H](O)[C@H](O)[C@H]2O)C2C(CO)=CCC12 (stereo partly drawn)
